A selection: hits, their analogues and other compounds. The true share with any hit is near 4.2%.
Sfp PPTase inh: Sfp phosphopantetheinyl transferase inhibition. Biochemical Sfp PPTase activity, qHTS. Potency, µM, for inactives: largest response in the series, negative = inhibition, actives largely listed as inhibitors. 310,000 compounds, 3.5% hits;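 further: the enzyme is Sfp with the accession as filed and its product quenches rhodamine fluorescence; potency means the concentration at half of the fitted maximal effect; 0% = enzyme reaction without inhibitor and -100% = no enzyme wells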
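Sfp 15 nM + cpd, 15 min RT; start w/ rhodamine-CoA 5 uM, BHQ-2-YbbR 12.5 uM (final); 50 mM Hepes pH 7.6, 10 mM MgCl2, 0.01% NP-40, 0.01% BSA; read 525/598 nm at 0 and 30 min.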
TCR activator: activates T cell receptor signaling | primary human leukocytes, anti-CD3, IL-2 HTRF, 48 h | Potency, µM (titrated, usually from 9.22 µM), for the others: at the top dose activation of IL-2 secretion, hits mostly activators | 330,000 tested, under 10 active; further: % of control where 0% means no effect
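48 hr co-incubation of compounds, a-CD3 beads and primary human leukocytes; IL-2 quantified homogeneously by HTRF with anti-IL-2 K and d2 conjugates.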
uPA surface inh: cell surface uPA generation inhibition; cell surface uPA generation assay, qHTS; Potency, µM (titrated, usually from 38.3 µM), for the others: at the highest dose activity change, negative = inhibition, usual class: inhibitors; 330,000 compounds, 0.31% hits; active means well fitted inhibition curve with a large enough effect; inconclusive means small, poorly fitted or top-dose-only effect; inactive means no such curve, though single readings can be large or run the other way; tested in mouse RAW 264.7 cells; further: potency means the concentration at half of the fitted maximal effect; on the % scale 0 is the no-effect control and ±100 the full control effect; nearly all actives have a fitted effect of over 55% in size
ClpP mod: qHTS Assay for Activators of ClpP. ATP-dependent Clp protease proteolytic subunit (Bacillus subtilis (strain 168)), P80244. purified B. subtilis ClpP, FRET peptide cleavage, 20 min. Potency, µM (titrated, usually from 57.5 µM), inactives show at the highest dose activity change, negative = active. 340,000 compounds, 1.9% hits. AID 651965, 2013; active means well fitted falling curve with a large enough effect; inconclusive means small, poorly fitted or top-dose-only effect; inactive means no such curve, though single readings can be large or run the other way; further: potency means the concentration at half of the fitted maximal effect; the source files actives as falling curves though it sought activators and does not explain the sign; nearly all actives have a fitted effect of over 65% in size
Target sequence (P80244 whole entry, looked up): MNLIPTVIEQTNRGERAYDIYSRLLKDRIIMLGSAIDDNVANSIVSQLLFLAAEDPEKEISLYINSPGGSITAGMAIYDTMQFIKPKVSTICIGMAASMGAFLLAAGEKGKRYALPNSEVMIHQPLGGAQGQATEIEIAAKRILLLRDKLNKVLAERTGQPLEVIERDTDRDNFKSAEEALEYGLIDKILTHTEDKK
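ClpP 10 microg/mL final, pH 8 Tris/KCl buffer with BSA, glycerol, Tween-20; compound pinned in; FRET-FV substrate; RT 20 min; Ex320/Em430; ΔFRET vs ADEP 5.8 microM, DMSO, no enzyme.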
Numbers without * were called inactive; ? = inconclusive; . = not tested or not shown; ! = a repeat was not active; [ ] = dose if it differs, or a comment. Unless noted, the call rests on the fitted dose curve; in most records, active means well fitted curve in the direction sought with a large enough effect; inconclusive means small, poorly fitted or top-dose-only effect, or another doubt; inactive means no such curve, though single readings can be large; an effect the other way counts as inactive or inconclusive.

SMILES	Sfp PPTase inh	TCR activator	uPA surface inh	ClpP mod
CC1(C)C[C@@H]1C(=O)N/C(=C\CCCCSC[C@H](N)C(=O)O)C(=O)O	79µM*	-4%	1%	2%
Cc1ccccc1N(C)S(=O)(=O)c1ccc2[nH]cc(C(=O)NCC3CCCO3)c(=O)c2c1 (configuration not stated)	2%	.	17%	32µM*
O=C(Nc1ccccc1Cl)c1ccc(F)c(S(=O)(=O)NCc2ccc(Cl)c(Cl)c2)c1	.	.	.	-13%
COc1ccc(C(=O)N/N=C/c2ccc(N3CCOCC3)o2)cc1OC	3.5µM*	5%	3%	.
Cc1ccc(CNC(=O)Cn2cc(S(=O)(=O)Cc3cccc(Cl)c3)c3ccccc32)cc1	.	.	.	2%
O=C(O)Cc1ccc2sc(-c3ccccc3)nc2c1	13%	-3%[46.1 µM]	?	?
CC(C)c1ccc(SCc2noc(C(=O)NCC3CCCO3)c2C(=O)O)cc1 (configuration not stated)	100µM*	-4%	52%	-2%
COc1ccc(CN2CCN(Cc3ccc(C)cc3)CC2)c(OC)c1	-19%	-2%	-4%	-1%
COc1ccc(OC)c(NCc2cccn2-c2nnc(N3CCCCC3)s2)c1	.	.	.	1%
COC(=O)C1=C(C(=O)OC)C2(OC1c1cccc(F)c1)C(=O)c1ccccc1C2=O (configuration not stated)	79µM*	1%	-1%	-1%
Cc1cc(C(=O)NCCC2=CCCCC2)c(C)o1	35µM*	-3%	.	-3%
O=C(CCn1ccc2cc(S(=O)(=O)N3CCCC3)ccc21)NCc1ccccc1Br	.	.	.	-3%
O=C(CN1C(=O)C(=O)N(Cc2ccco2)C1=O)Nc1ccccc1	.	-2%[46.1 µM]	3%	-1%
COC(=O)c1sccc1S(=O)(=O)N(CC(=O)Nc1c(C)cccc1C)c1ccc(C)c(C)c1	.	.	.	1%
Cc1cc(=O)c2c(O)c3c(O)cc(O)c4c5c(O)cc(O)c6c(O)c7c(=O)cc(C)c8c1c2c(c34)c(c65)c78	50µM*	.	.	.
CCOc1ccc(/C=N/n2c(COc3ccccc3)n[nH]c2=S)cc1OC	56µM*	-4%	3%	5%
COc1ccc(-c2nc3ccccc3[nH]2)cc1	8%	-1%	?	25µM*
COc1ccc(/C=N/NC(=O)CCn2cnc(-c3ccccc3)c2-c2ccccc2)cc1	-10%	2%[46.1 µM]	1.1µM*	-1%
CCOc1cc(C=C(C#N)C#N)ccc1Oc1ccc([N+](=O)[O-])cn1	-17%	-6%	-8%	-2%
COc1cc(C(=S)N2CCOCC2)ccc1OS(=O)(=O)c1ccc(Cl)cc1	-5%	2%	-10%	-1%
Cc1ccc(CN(C)C(=O)c2cc(COc3cccc(C(F)(F)F)c3)on2)o1	20µM*	-2%	-12%	0%
CCOc1ccc(NC(=O)CSc2nnc(-c3ccccc3Cl)n2Cc2ccco2)cc1	-2%	-3%	0%	18µM*
COc1ccc(CNC(=O)c2cc3c(=O)n(Cc4ccc(OC)cc4)ccc3nc2C)cc1	.	.	.	108%
CCCN1CNc2c(c(=O)[nH]c(=S)n2CCc2ccc(OC)cc2OC)C1	.	.	.	-1%
Cc1ccc(-n2ncc3c(N4CCC(C(N)=O)CC4)ncnc32)c(C)c1	20%	-14%	-1%	-6%
SMILES	Sfp PPTase inh	TCR activator	uPA surface inh	ClpP mod
COCCNC(=S)Nc1cccc2cnccc12	-16%	-2%	0%	0%
CC1CCN(c2nc(-c3cccnc3)nc3scc(-c4ccccc4)c23)CC1	5%	-1%[46.1 µM]	14%	?
CCc1ccc2[nH]c(=O)c(C(c3nnnn3CC3CCCO3)N3CCN4CCCC4C3)cc2c1 (configuration not stated)	35µM*	-3%	7%	?
COc1cc(OC)c(OC)cc1/C=c1\[nH]c(=O)/c(=C/c2cc(OC)c(OC)cc2OC)[nH]c1=O	.	.	.	3%
Clc1ccc(-c2nnc(-c3ccc4ccccc4c3)o2)cc1	.	4%	0%	2%
C=CCSc1nnc(-c2cc3c(C(F)(F)F)nn(C)c3s2)n1C	12%	-3%	2%	-2%
COc1ccccc1C(=O)Nc1ccc(-c2cc(C(F)(F)F)nn2-c2ccccc2)cc1	.	.	.	22µM*
COc1ccc2oc(-c3ccccc3)c(OC)c(=O)c2c1	-9%	.	.	.
COc1ccc(C(=O)/C=C/C(=O)N(Cc2ccc3c(c2)OCO3)C(C(=O)NC2CCCCC2)c2ccncc2)c(O)c1 (configuration not stated)	-5%	-5%[46.1 µM]	-9%	13µM*
CSc1ccc(CNC(=O)c2ccccc2NC(=O)c2nsc3ccccc23)cc1	.	.	.	-13%
CCOc1ccc(S(=O)(=O)N(CC)CC)cc1NC(=O)c1ccc(N2CCCC2=O)cc1	11%	.	-8%	-1%
O=C(CC(c1ccc(F)cc1)c1ccco1)N1CCCC1 (configuration not stated)	32µM*	2%	-1%	-2%
CC(NC(=O)c1cccs1)C1CCCO1 (configuration not stated)	11%	.	-3%	28µM*
CCOc1ccc(S(=O)(=O)N2CCOCC2)cc1NC(=O)CSCc1ccc(C)cc1	.	.	2.5µM*	-1%
COc1ccc(S(=O)(=O)NC(C)C)cc1C(=O)N1CCOCC1	-6%	6%	-3%	28µM*
CC(=O)N1N=C(c2ccc(NS(=O)(=O)c3ccccc3)cc2)CC1c1ccco1 (configuration not stated)	.	9%	0.71µM*	4%
COc1ccc(NS(=O)(=O)c2ccc3oc(=O)c4[nH]c(=O)c(=O)n(C)c4c3c2)cc1	24%	3%	27%	20µM*
C#CCN(Cc1ccco1)C(=O)c1cc(COc2ccc(F)cc2Cl)on1	13µM*	2%	-2%	.
O=C(/C=C/c1ccco1)Nc1cccc(S(=O)(=O)N2CCOCC2)c1	-14%	3%[46.1 µM]	-12%	-3%
CCC1(C)Cc2ccccc2-c2nc(NCCCO)n(-c3ccccc3)c(=O)c21 (configuration not stated)	-2%	-2%	-3%	3.5µM*
COc1cccc2c1C(=O)c1c(O)c3c(c(O)c1C2=O)C[C@@](O)(C(C)=O)C[C@@H]3O[C@H]1C[C@H](N)[C@H](O)[C@H](C)O1	50µM*!	0%	-75%	1%
C/C=C\C=C/C(=O)Nc1cccc(C2=NOC3(C2)C[C@@H](C(N)=O)N(C(=O)[C@H]2CCC(=O)N2)C3)c1 (some centres not stated)	35µM*	2%	8%	-2%
Cc1ccc(CCNC(=O)CCn2nc(-c3ccc(C)cc3)ccc2=O)cc1	.	.	.	-4%
Cc1nn(-c2ccccc2)c2sc(C(=O)NCCN3CCOCC3)cc12	11%	0%	0%	28µM*
Cc1ccc(-c2nn(-c3ccccc3)cc2CO)o1	-27%	0%[46.1 µM]	-4%	32µM*

From PubChem BioAssay
